Source: PubChem BioAssay
IL1B secr inh: blocks inflammasome-driven IL-1 beta release; activity change, % at 57.5 µM; THP-1 LPS/ATP IL-1B secretion, AlphaLISA, 16 h; stronger effect = lower value; 360,000 tested, 4.7% active; in the data active means activity change below about -50%; inconclusive means mostly about -30% to -49%
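THP-1 cells pretreated 1 hr with compounds (up to 57.5 uM final), then stimulated with LPS (250 ng/mL final) plus ATP (1.25 mM final); secreted IL-1B measured by AlphaLISA after 16 hr, decreased signal indicating inhibition.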
HT1080-NT tox: kills 2HG-producing HT-1080-NT fibrosarcoma cells | AID 686970 | Potency, µM (doses to about 46.1 µM), for the others: at the highest dose activity, negative = less viability, actives largely listed as cytotoxic | HT-1080-NT fibrosarcoma viability, CellTiter-Glo ATP luminescence, 48 h | 360,000 tested, 1.6% active;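 further: NT is the 2HG producing partner of a matched IDH1 knockdown line; potency means the concentration at half of the fitted maximal effect; 0% = DMSO-treated cells and -100% = media-only wells without cells; nearly all actives have a fitted effect of over 55% in size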
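Luminescent CellTiter-Glo readout after 48 hours of compound exposure at 37 degrees C defined viability of HT-1080-NT cells. Activity was normalized to DMSO wells and cell-free media wells; concentration-response curves were fitted and assigned curve classes.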
HT1080 IDH1KD tx: HT-1080 IDH1 knockdown cell toxicity (counter line); HT-1080 IDH1 knockdown viability, ATP luminescence, 48 h; Potency, µM (top dose mostly 46.1 µM), for the others: top-dose activity, negative = toxicity, most hits filed as cytotoxic; 360,000 tested, 2% active; AID 686971;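 further: potency means the concentration at half of the fitted maximal effect; 0% = DMSO wells and -100% = cell-free medium wells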
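IDH1KD HT-1080 cells, 750/well, RPMI + 5% FBS; compound pinned after 2 h settling; 48 h, 37 °C; CellTiter-Glo luminescence; % activity normalised to DMSO and no-cell wells; curves fitted, classed by r2 and efficacy.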
TDP1 cell CPT: DT40-hTDP1 cell growth loss with CPT. chicken DT40 Tdp1-/-;hTDP1 cells + 20 nM CPT, ATP luminescence, 48 h. Potency, µM (highest dose often 46.2 µM), for the others: at the top dose activity change, negative = growth inhibition, usual class: inhibitors. 420,000 tested, 12% active; further: potency means the concentration at half of the fitted maximal effect; nearly all actives have a fitted effect of over 55% in size
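Chicken DT40 Tdp1-/- cells complemented with human TDP1, 400 cells/well, exposed to compounds plus 20 nM camptothecin for at least 48 h at 37 C; viability read as ATP content by CellTiter-Glo luminescence.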
TDP1 cell noCPT: qHTS for Inhibitors of human tyrosyl-DNA phosphodiesterase 1 (TDP1): qHTS in cells in absence of CPT; DT40 Tdp1-/- hTDP1 cells, no CPT, ATP luminescence, 48 h; Potency, µM (titrated, usually from 46.2 µM), for the others: top-dose activity change, negative = growth inhibition, actives largely listed as inhibitors; 420,000 tested, 15% active; AID 686978, 2013; further: potency means the concentration at half of the fitted maximal effect; nearly all actives have a fitted effect of over 55% in size
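Seeded 400 DT40-hTDP1 cells/well (vehicle DMSO, no 20 nM CPT); pinned compounds; ≥48 hr at 37 °C; CellTiter-Glo luminescence as viability measure.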
Active calls of the source: *; ? = inconclusive; / = not tested or not shown; [ ] = remark or other dose. Sampled rows, rich in hits. Any-hit rate of the full collection: about 19%. Unless noted, the call rests on the fitted dose curve; in most records, active means well fitted curve in the direction sought with a large enough effect; inconclusive means small, poorly fitted or top-dose-only effect, or another doubt; inactive means no such curve, though single readings can be large; an effect the other way counts as inactive or inconclusive. Unless noted, on the % scale 0 is the no-effect control and ±100 the full control effect.

SMILES | IL1B secr inh | HT1080-NT tox | HT1080 IDH1KD tx | TDP1 cell CPT | TDP1 cell noCPT
COc1ccc(NC(=O)c2ccc(Cl)nc2)cc1S(=O)(=O)N1CCCCC1 | 35 | -22% | ? | ? | ?
COc1ccccc1C1CN(Cc2cccc(C)n2)Cc2ccccc2O1 (stereo not drawn) | / | / | / | -30%[9.04 µM] | 16µM*
CCOc1ccc(N=Cc2c(C)[nH]n(-c3nc4ccccc4[nH]3)c2=O)cc1 | 18 | 5.2µM* | 3.7µM* | 10µM* | 9.2µM*
CCc1ccc(C(O)(c2ccccc2OC)C(CN2CCOCC2)c2ccccc2)cc1 (stereo not drawn) | 37 | -28% | -16% | ? | ?
CC(C(=O)Nc1cccc(C#N)c1)n1nc(-c2ccccc2)c2c(c1=O)CCCC2 (stereo not drawn) | / | / | / | ? | -24%
COc1ccc2c(c1)OC[C@H]1[C@H]2N2C(=O)CN(Cc3ccco3)C(=O)[C@@]2(C)[C@H]1c1ccccc1 | -21 | 0% | -1% | ? | ?
CCCCCn1c(NCc2ccco2)nc2ccccc21 | -25 | -18% | 2% | -6% | ?
COc1ccc(/C=C/C(=O)NC(=S)NNC(=O)Cc2cccs2)cc1OC | 59 | -20% | -26% | 16µM* | ?
CC1(C(=O)NCC(F)(F)F)CCN1C(=O)Cc1ccc(-c2ccccc2)cc1 (stereo not drawn) | 6 | -10% | -25% | 15µM* | ?
CCCN(CCC)C(=O)c1ccc2c(c1)N(Cc1ccccc1)C(=O)CS2=O (stereo not drawn) | ? | 0% | -5% | ? | ?
CCCCN(CCCC)C1=C(C(=O)c2ccccc2)N(CC)S(=O)(=O)c2ccccc21 | / | / | / | 13µM* | 26µM*
Cc1ccc(Cl)cc1N1CCN(C(=O)Cn2cnc3onc(-c4ccc(F)cc4)c3c2=O)CC1 | / | / | / | 18µM* | 18µM*
COc1ccc(CCN2CC(C(=O)NCc3ccccc3)CCC2=O)cc1 (stereo not drawn) | -2 | 12% | 9% | -19% | 11%
O=C(C1CCN(S(=O)(=O)c2cccc3nsnc23)CC1)N1CCCc2ccccc21 | -52* | -23% | -7% | -27% | ?
C#CCOCCOCCOCCNc1nc(N2CCOCC2)nc(N2CCN(C(=O)CCCCCCCCCCNC(=O)[C@H]([C@@H](C)CC)n3cc(CCCCN=C(N)N)nn3)CC2)n1 | ? | 2% | -1% | -14% | -11%
CC1(C)CC[C@]2(C(=O)O)CC[C@]3(C)C(=CCC4[C@@]5(C)CC[C@H](O)C(C)(C)[C@@H]5CC[C@]43C)C2C1 (stereo partly drawn) | / | / | / | -2% | -9%
COc1ccc(CCNCc2csc3nc4ccccc4n23)cc1OC | -7 | -6% | -17% | 12µM* | 9.2µM*
Cc1ccc(O)c(Nc2nc3ccccc3c3nncn23)c1 | / | / | / | ? | 9.2µM*
Cc1ccc(CN2CCN(Cc3cnc(N4CCOCC4)s3)CC2CCO)o1 (stereo not drawn) | 12 | 9% | 6% | 2% | 19%
Cc1nnc(C)n1/N=C/c1cc2ccccc2nc1Cl | 92 | -11% | -6% | 2.6µM* | 2.9µM*
N#CCCN(Cc1ccccc1)C(=O)CCC(=O)c1ccc(F)cc1 | -7 | 10% | 11% | -16% | -21%
Cc1c(C)n(C(=O)CN2CCC(C)CC2)c2ccccc12 | -5 | 1% | -1% | -1% | -12%
CCCCCCCC(=O)N1CCN(c2cc3c(cc2F)c(=O)c(C(=O)O)cn3CC)CC1 | 11 | -1% | -5% | 23µM* | ?
CC(O)[C@@H]1NC(=O)[C@H](CCCCN)NC(=O)[C@@H](Cc2c[nH]c3ccccc23)NC(=O)[C@H](Cc2ccccc2)NC(=O)[C@@H](NC(=O)[C@H](N)Cc2ccccc2)CSSC[C@@H](C(=O)N[C@H](CO)[C@@H](C)O)NC1=O (stereo partly drawn) | / | / | / | -13% | -8%
COCCN1C(=O)COc2ccccc2C1C(=O)Nc1ccc2c(c1)OCCO2 (stereo not drawn) | ? | 21% | 17% | 10% | -21%
SMILES | IL1B secr inh | HT1080-NT tox | HT1080 IDH1KD tx | TDP1 cell CPT | TDP1 cell noCPT
COc1ccc(CN(Cc2ccco2)C(=O)c2ccccc2F)cc1 | / | / | / | 16µM* | 16µM*
O=C(Cc1cccc2ccccc12)NCCOc1ccccc1F | -84* | -5% | -15% | -27% | -24%
O=C(Nc1cn(-c2ccccc2)nc1-c1ccc(F)cc1)c1ccccc1 | 10 | 0% | 1% | 21µM* | 18µM*
CS(=O)(=O)Nc1cccc(-c2nccc(NCc3cccs3)n2)c1 | / | / | / | -25% | -18%
CC1CC(O)C(C)CN1 (stereo not drawn) | 3 | 16% | 17% | 15% | -5%
COc1ccc(/C=C/C(=O)O)cc1S(=O)(=O)N1CCCC1 | 16 | -1% | -1% | 17% | 15%
O=C(O)CN1CCN(Cc2ccccc2F)C1=O | 27 | 11% | 0% | -4% | -1%
Cc1ccc(C(C)C)cc1OCC(=O)NC1CCCCCCC1 | -57* | 0% | -6% | 18µM* | ?
CN(C)/C=C(\C#N)C(=O)N/N=C(\CC(=O)C(F)(F)F)c1ccco1 | 10 | 2% | 16% | 12% | 6%
O=C1CC[C@H](O)CCN1[C@H](CSc1ccccc1)Cc1ccccc1 | 20 | 11% | 0% | ? | ?
O=C(COC(=O)c1c(F)cccc1Cl)NCC1CCCCC1 | 18 | -4% | -2% | ? | -15%
C(=Nc1ccc(Nc2ccccc2)cc1)c1ccc2ccccc2c1 | -69* | 0% | -5% | 13µM* | 12µM*
Cc1sc2ncnc(N3CCC(C(=O)N(CC(C)C)c4nc5ccccc5s4)CC3)c2c1C | 12 | 0% | 0% | 21µM* | 15µM*
COC(=O)c1ccccc1-c1cn(C)c2ccccc2c1=O | 14 | -4% | 2% | 4% | 11%
CCN1C(=NCCCOC(C)C)N[C@@H](CCc2ccccc2)[C@H](C(=O)NCCCOC(C)C)[C@H]1C | -58* | -21% | -17% | 1.8µM* | 1.6µM*
CC(=O)Nc1ccc(CNc2nc3cc(-c4cccc(C(F)(F)F)c4)sc3c(=O)n2C)cc1 | 20 | ? | ? | 23µM* | 21µM*
Cn1c(SCc2nc(-c3ccc(Cl)cc3)no2)nnc1-c1cccs1 | ? | -1% | 0% | ? | 16µM*
COC(=O)c1ccc(NC(=O)N(c2ccccc2)c2ccccc2)cc1 | -4 | 4% | 4% | -3% | ?
Cc1ccc(-n2nnnc2SCC(=O)NCC2(N3CCOCC3)CCCCC2)c(C)c1 | -13 | 4% | -3% | ? | 16µM*
